Assay outcomes (PubChem)
Sampled rows, rich in hits. Any-hit rate of the full collection: about 13%.
4MU fluor: compound fluoresces in the 4-MU spectral region; 59,000 compounds, 11% hits; compound autofluorescence, 340/450 nm, 4-MU equivalents; active compounds read high; AID 589; max dye-equivalent concentration, M; in the data active means max dye-equivalent concentration above about 10 nM; inconclusive means mostly about 1.1 nM to 9.6 nM
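Compounds in 100 mM Tris, pH 8.0, incubated 15 min at room temperature, then fluorescence read at 340 nm excitation/450 nm emission. Signal converted to 4-MU dye-equivalent concentration using an on-plate six-point 4-MU standard curve.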
HADH2 inhib: blocks human hydroxyacyl-CoA dehydrogenase type II. Q99714. recombinant HADH2, NADH fluorescence, beta-hydroxybutyryl-CoA. Potency, µM (titrated, usually from 57.1 µM), for the others: at the top dose activity change, negative = inhibition, actives largely listed as inhibitors. 73,000 compounds, 3.4% hits. AID 886; further: potency means the concentration at half of the fitted maximal effect; on the % scale 0 is the no-effect control and ±100 the full control effect; nearly all actives have a fitted effect of over 60% in size
Target sequence (Q99714 whole entry, looked up, one chain of several): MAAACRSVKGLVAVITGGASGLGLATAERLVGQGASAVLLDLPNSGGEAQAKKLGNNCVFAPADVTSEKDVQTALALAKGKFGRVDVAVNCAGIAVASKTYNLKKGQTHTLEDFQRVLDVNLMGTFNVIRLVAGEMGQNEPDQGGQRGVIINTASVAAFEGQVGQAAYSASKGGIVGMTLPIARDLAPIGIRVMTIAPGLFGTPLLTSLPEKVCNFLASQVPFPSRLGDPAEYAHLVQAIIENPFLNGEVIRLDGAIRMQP
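His-tagged recombinant enzyme from E. coli, 20 nM, preincubated 15 min RT with compound; reaction started with 1 mM NAD+ and 90 uM beta-hydroxybutyryl-CoA in 100 mM Tris-HCl pH 9.0. NADH fluorescence (ex 360/em 450) read over 4 min; last-minus-first difference.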
A350 fluor: A350 region autofluorescence; max dye-equivalent concentration, M; Compound autofluorescence, 340/450 nm, Alexa 350 dye-equivalents; active compounds read high; 59,000 compounds, 11% hits; in the data active means max dye-equivalent concentration above about 10 nM; inconclusive means mostly about 1.1 nM to 9.6 nM
HSD17B inhib: blocks hydroxysteroid 17-beta dehydrogenase activity. Q99714. AID 893. Potency, µM (series often up to 57.1 µM), without a hit: top-dose activity change, negative = inhibition, most hits filed as inhibitors. 75,000 compounds, 7.6% hits. recombinant HSD17B10, NADH fluorescence kinetic;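 further: the protocol describes HADH2 (HSD17B10) and not the HSD17B4 of the title; potency means the concentration at half of the fitted maximal effect; on the % scale 0 is the no-effect control and ±100 the full control effect; nearly all actives have a fitted effect of over 70% in size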
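His-tagged E. coli-expressed HADH2 at 20 nM in 100 mM Tris-HCl pH 9.0 with 0.01 % Tween-20, preincubated 15 min with compound at room temperature. Reaction with 1 mM NAD+ and 90 uM beta-hydroxybutyryl coenzyme A; NADH fluorescence (360/450 nm) read kinetically over 4 min, last minus first point.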
AID923: qHTS Assay for Allosteric/Competitive Inhibitors of Caspase-1: Spectroscopic Profiling in AFC Spectral Region. compound fluorescence, AFC spectral region (405/520 nm). Potency, µM (series often up to 57.5 µM), inactives show top-dose fluorescence increase, actives largely listed as activators. 75,000 compounds, 1.1% hits; further: potency means the concentration at half of the fitted maximal effect; 0% is about no effect
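Titrations up to 57 uM read every 20 sec for 3 min (405/520 nm) with 50 nM caspase 1 and 5 uM Ac-WEHD-AFC, pH 7.5 HEPES buffer. Fluorescence-vs-time intercept gave baseline, scaled against on-plate AFC standard.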
GBA mod: human lysosomal glucosylceramidase modulation | P04062 | purified enzyme, resorufin glucoside fluorescence (screen aimed at inhibitors), 20 min | Potency, µM | 48,000 compounds, 1.1% hits | AID 360; in the data active means potency below about 15 µM; inconclusive means mostly about 16 µM to 33 µM;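 further: potency means the concentration at half of the fitted maximal effect; the screen sought inhibitors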
Target sequence (P04062 whole entry, looked up): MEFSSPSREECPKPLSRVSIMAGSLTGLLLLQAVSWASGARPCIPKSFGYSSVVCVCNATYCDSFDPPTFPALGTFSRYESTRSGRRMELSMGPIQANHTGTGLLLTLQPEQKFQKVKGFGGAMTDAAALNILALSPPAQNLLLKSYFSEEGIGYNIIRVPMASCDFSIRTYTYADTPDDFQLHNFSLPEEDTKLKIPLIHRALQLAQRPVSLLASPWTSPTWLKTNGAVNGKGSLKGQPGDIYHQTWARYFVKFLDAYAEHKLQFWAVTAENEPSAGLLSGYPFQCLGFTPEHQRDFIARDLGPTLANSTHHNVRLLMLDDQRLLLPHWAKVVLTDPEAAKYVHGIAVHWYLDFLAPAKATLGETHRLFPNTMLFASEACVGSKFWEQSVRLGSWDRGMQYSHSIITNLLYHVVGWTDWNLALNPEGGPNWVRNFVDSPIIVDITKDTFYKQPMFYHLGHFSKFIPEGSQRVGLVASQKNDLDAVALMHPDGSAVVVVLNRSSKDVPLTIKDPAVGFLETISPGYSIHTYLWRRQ
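Wild-type enzyme at 0.2 nM final in 50mM citric acid/KH2PO4, 10mM sodium taurocholate, 0.01% tween-20, pH 5.9, with resorufin beta-D-glucopyranoside at 30 uM final. Compounds titrated, 20 min at RT, red fluorescence read; AC50 from titration.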
Active calls of the source: *; i = inactive; ? = inconclusive; / = no result given; [ ] = remark or other dose. Unless noted, the call rests on the fitted dose curve; in most records, active means well fitted curve in the direction sought with a large enough effect; inconclusive means small, poorly fitted or top-dose-only effect, or another doubt; inactive means no such curve, though single readings can be large; an effect the other way counts as inactive or inconclusive.

SMILES | 4MU fluor | HADH2 inhib | A350 fluor | HSD17B inhib | AID923 | GBA mod
CCC(=O)[C@]12O[C@@]3(C4C(=O)OCCC41)N(CC)C(C)=C(C(=O)OC)C(c1ccccc1)N3C2=O (stereo not given in full) | / | -2.0%[11.4 µM] | / | -1.9%[11.4 µM] | -1.6%[11.5 µM] | /
COc1ccc2[nH]c3ccccc3c2c1 | ? | 14.6% | ? | 25.1µM* | -0.6% | >76.9
c1ccc(-c2nnc(Cn3c4ccccc4c4nc5ccccc5nc43)o2)cc1 | 5.74e-08M* | 15.1% | 4.97e-08M* | 7.4% | -0.3% | >76.9
O=C1CCC[C@H]2OC12[C@@H](O)CCc1ccccc1 (stereo not given in full) | / | 4.5%[11.4 µM] | / | 3.0%[11.4 µM] | -1.1%[11.5 µM] | /
COc1ccc(OC)c(Nc2ncnc3c2cnn3-c2cccc(C)c2)c1 | 5.89e-08M* | 31.6µM* | 6.39e-08M* | -11.3% | 0.4% | >76.9
CCN(CC)C(=O)CSC1=Nc2ccccc2C2=NC(Cc3c[nH]c4ccccc34)C(=O)N12 (stereo not given) | i | -1.6% | i | -1.2% | 1.2% | >76.9
C=C[C@](C)(O)CCC1C(=C)CC(OC(C)=O)C2C(C)(C)CCCC12C (stereo not given in full) | / | / | / | -3.4% | -0.7% | /
CCCn1c(SCC(N)=O)nc2c(c1=O)C1(CCCC1)Cc1ccccc1-2 | i | / | i | / | / | /
Cc1ccc(-c2ccc(/C=N/c3ncn[nH]3)o2)cc1Cl | ? | / | 1.31e-08M* | / | / | /
Cc1ccc(C)c(Cc2c(C)nc3c(C(=O)N4CCOCC4)cnn3c2C)c1 | 1.69e-08M* | ? | 2.3e-08M* | 31.6µM* | -0.4% | >76.9
Cc1cccc(-n2ncc3c(NCc4ccccc4)ncnc32)c1 | / | ? | / | 25.1µM* | 0.3% | /
Cc1nc2c(C(=O)N3CCN(c4ccccn4)CC3)cnn2c(C)c1Cc1cccc(Cl)c1 | ? | ? | ? | -1.6% | 1.2% | >76.9
Cc1cccc(CNc2ncnc3ccc(-c4cccc(C#N)c4)cc23)c1 | i | ? | i | 25.1µM* | -0.9% | /
Cc1cccc(N2CCN(C(=O)C3CCCN(S(=O)(=O)c4c(C)noc4C)C3)CC2)c1C (stereo not given) | / | -0.6% | / | -5.7% | -0.6% | /
COC(=O)[C@@]1(Cc2ccc(F)cc2)[C@H]2c3cc(C(=O)N4CCCC4)n(CCO)c3C[C@H]2CN1C(=O)c1ccccc1 | / | 11.4% | / | 25.1µM* | -4.2% | /
CCOC(=O)c1sc(NC(=O)C(CC)Sc2nnc3c4ccccc4n(CC)c3n2)nc1C (stereo not given) | 3.58e-08M* | 4.0% | 3.42e-08M* | -12.2% | 1.7% | >76.9
O=C(CN1CCCCC1)Nc1ccc(F)c(Cl)c1 | 4.05e-08M* | 8.7% | 5.48e-08M* | -6.6% | -0.6% | /
Cc1nc2c(C(=O)O)cnn2c(C)c1Cc1ccccc1F | ? | -1.5% | ? | ? | -0.6% | >76.9
COc1ccccc1NC(=O)Nn1cnnc1 | i | 5.7% | i | 2.1% | -1.0% | >76.9
CC(N=C1NS(=O)(=O)c2ccccc21)c1ccccc1 (stereo not given) | / | -2.4% | / | 0.7% | 0.0% | /
COc1ccc(OCC(O)COc2ccc(OC)cc2)cc1 | i | 1.8% | ? | -6.9% | 1.2% | >76.9
COc1ccc2[nH]c(=O)c(CN(CCCN3CCOCC3)C(=O)NCc3ccccc3)cc2c1 | 2.15e-07M* | -12.4% | 1.65e-07M* | 31.6µM* | 2.0% | /
CCc1c(C#N)c(SCc2c(C)noc2C)nc2c1C(=O)CC(C)(C)C2 | i | -8.1% | i | 3.3% | 1.6% | >76.9
Cn1c(=O)c2nc(-c3ccc(Cl)cc3Cl)oc2c2ccccc21 | / | 4.1% | / | 25.1µM* | 1.0% | /
Cc1ccc(S(=O)(=O)N2CCC(C(=O)OC(C)C(=O)NCc3ccc4c(c3)OCO4)CC2)cc1 (stereo not given) | i | 26.0% | i | -3.0% | 1.3% | >76.9
SMILES | 4MU fluor | HADH2 inhib | A350 fluor | HSD17B inhib | AID923 | GBA mod
O=C(C1CCCN(S(=O)(=O)Cc2ccccc2)C1)N1CCc2ccccc21 (stereo not given) | i | 0.3% | i | -14.9% | 0.3% | >76.9
C=CCN1CCc2c(cc(O)c(O)c2Cl)C(c2cccc(C)c2)C1 (stereo not given) | / | 0.251µM* | / | ? | -1.0% | /
CCOC(=O)c1ccc(NC(=O)CSc2nc3c(c(=O)n2CC)SC(C)C3)cc1 (stereo not given) | / | ? | / | 10µM* | -3.7% | /
COc1cc([C@H]2Oc3cc([C@H]4Oc5cc(O)cc(O)c5C(=O)[C@@H]4O)ccc3O[C@@H]2CO)ccc1O | / | ? | / | 31.6µM* | -1.2% | /
CC(C)[C@@H](CC(=O)N[C@@H]1CCCC[C@H]1C(=O)N[C@H](CC(=O)N[C@@H](CCC(=O)O)CC(=O)O)Cc1c[nH]c2ccccc12)NC(=O)C[C@H](Cc1ccccc1)NC(=O)[C@@H]1CCCC[C@H]1N | / | -16.2% | / | / | / | /
CCN(CCCNC(=O)C1CCC(=O)N1Cc1ccc(F)cc1)c1cccc(C)c1 (stereo not given) | i | -0.7% | i | 2.2% | 0.0% | 14.9*
Cc1nc(SCC#N)c2c3c(sc2n1)CCC3 | i | 18.3% | i | 10.3% | 0.4% | >76.9
COc1ccc(CC(=O)Nc2oc(-c3ccccc3)c(-c3ccccc3)c2C#N)cc1OC | / | ? | / | 7.94µM* | 1.1% | /
CN(C)c1ccc(C(=O)Nc2ccc(S(=O)(=O)NC3=NCCCCC3)cc2)cc1 | 1.65e-08M* | ? | 1.91e-08M* | ? | 0.3% | >76.9
CC1(C)CCC(C)(C)c2cc(C(=O)Nc3ccc(C(=O)O)cc3)ccc21 | / | -25.8% | / | -5.4% | -5.3% | /
O=C1CC2(CCCC2)CC(=O)N1CCCCNC[C@H]1COc2ccccc2O1 | / | -4.7% | / | -0.6% | -0.7% | /
Cc1cccc(CNc2ncnc3ccc(-c4ccccc4CN(C)C)cc23)c1 | i | -3.4% | i | 1.1% | -1.4% | /
CCCCCCNc1c(C(=O)OCC)c(=O)[nH]c2ccccc12 | i | ? | i | 0.1% | -1.8% | ?
C=CCNc1nc(NCc2ccccc2)c(C#N)c2c1CN(C)CC2 | 9.96e-08M* | / | 1.24e-07M* | / | / | /
CC(=O)OC(/C(O)=C(\C#N)c1nc2ccccc2[nH]1)c1ccccc1 (stereo not given) | / | -1.3%[11.4 µM] | / | ? | 9.2% | /
CCCOc1ccc(C(=O)Nc2ccc(N(C)C)cc2)cc1 | / | 2.2%[11.4 µM] | / | 25.1µM* | -2.1% | /
CC(C)Oc1ccc(C(=O)Nc2ccc(N(C)C)cc2)cc1 | / | 3.16µM* | / | -28.4% | -0.8% | /
CC(C)=CCC/C(C)=C/CO/N=C1/C[C@@H](O)[C@@H](O)[C@@H]2[C@@H]3C(=O)N(Cc4ccccc4)C(=O)[C@H]3CC[C@@H]12 | / | -12.4%[11.4 µM] | / | 5.3%[11.4 µM] | -0.2%[11.5 µM] | /
COc1ccc(Cc2nnc(NC(=O)c3ccco3)s2)cc1OC | i | -16.2% | i | 2.1% | -0.4% | >76.9
COC(=O)c1ccc(CC(=O)c2c(C)cc(O)cc2O)o1 | i | 15.8µM* | i | ? | 1.7% | >76.9
COc1ccc(-n2nc(C(=O)NCC(=O)N3CCN(c4ccccn4)CC3)c3ccccc3c2=O)cc1 | ? | 7.3% | ? | 17.9% | 2.1% | >76.9
Cc1ccc(-n2c(CSc3nc(C)cc(C)n3)nnc2SCC(=O)Nc2nccs2)cc1 | i | 2.6% | i | -2.1% | 0.3% | >76.9
COc1cc(C2CC(=O)c3c([nH]c(C(=O)OCCOC(C)C)c3C)C2)cc(OC)c1OC (stereo not given) | / | -5.3% | / | -7.3% | -3.3% | /
